{
  "source": "the supplement of paper PMC3342239",
  "note": "Counter-ions that a name gives are not always drawn.",
  "data": [
    {"test_system": "Saccharomyces cerevisiae", "test": "fraction of cells in G1 phase (DNA content, flow cytometry); higher = more cells with unreplicated DNA (G1 delay)", "settings": "temperature: 30 C; YPD; BY4741 PDR5+ SNQ2+; drug added to: actively dividing cells; 4.33 h", "method": "(§1)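 S. cerevisiae cultures in YPD at 30°C were treated with each drug of the Enzo FDA-approved library at 20 µg/ml (final µM given per drug). Cells were fixed after 6–7 h (S1) or 6 h (S2), or after 4.33 h for BY4741 (S3), then stained with SYTOX Green. %G1 is the Dean-Jett-Fox G1 peak area divided by the G1+G2/M peak areas, written as a fraction and averaged over at least two independent experiments. DMSO reference: mean ~0.49; >0.60 is called High G1 and <0.3876 Low G1. Scale: lower means mitotic delay.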", "values": [
      {"compound": "CCc1nn(CCCN2CCN(c3cccc(Cl)c3)CC2)c(=O)n1CCOc1ccccc1", "note": "[Nefazodone] (42.5515 µM)", "fraction of cells in G1 phase": 0.422},
      {"compound": "CC(C)(C)C(=O)C(Oc1ccc(Cl)cc1)n1ccnc1", "note": "(stereo not given) [Climbazole] (68.3135 µM)", "fraction of cells in G1 phase": 0.496},
      {"compound": "COc1c(N2CCNC(C)C2)c(F)cc2c(=O)c(C(=O)O)cn(C3CC3)c12", "note": "(stereo not given) [Gatifloxacin] (53.276 µM)", "fraction of cells in G1 phase": 0.391},
      {"compound": "CC(=O)[C@H]1CC[C@H]2[C@@H]3CCC4=CC(=O)CC[C@]4(C)[C@H]3CC[C@]12C", "note": "[Progesterone] (63.5987 µM)", "fraction of cells in G1 phase": 0.501},
      {"compound": "O=c1[nH]c2ccccc2n1CCCN1CCN(C(c2ccccc2)c2ccccc2)CC1", "note": "[Oxatomide] (46.886 µM)", "fraction of cells in G1 phase": 0.433}
    ]},
    {"test_system": "Saccharomyces cerevisiae", "test": "fraction of cells in G1 phase (DNA content, flow cytometry); higher = more cells with unreplicated DNA (G1 delay)", "settings": "temperature: 30 C; YPD; JTY2953 pdr5 snq2 (sensitized); drug added to: actively dividing cells; 6 h", "method": "as §1", "values": [
      {"compound": "O=C1NCN(c2ccccc2)C12CCN(CCCC(c1ccc(F)cc1)c1ccc(F)cc1)CC2", "note": "[Fluspirilene] (42.0533 µM)", "fraction of cells in G1 phase": 0.338},
      {"compound": "CCc1nn(CCCN2CCN(c3cccc(Cl)c3)CC2)c(=O)n1CCOc1ccccc1", "note": "[Nefazodone] (42.5515 µM)", "fraction of cells in G1 phase": 0.688},
      {"compound": "CC(C)(C)C(=O)C(Oc1ccc(Cl)cc1)n1ccnc1", "note": "(stereo not given) [Climbazole] (68.3135 µM)", "fraction of cells in G1 phase": 0.833},
      {"compound": "COc1cccc2c1C(=O)c1c(O)c3c(c(O)c1C2=O)C[C@@](O)(C(=O)CO)C[C@@H]3O[C@H]1C[C@H](N)[C@H](O)[C@H](C)O1", "note": "[Doxorubicin HCl] (34.4828 µM)", "fraction of cells in G1 phase": 0.618},
      {"compound": "CC(=O)[C@H]1CC[C@H]2[C@@H]3CCC4=CC(=O)CC[C@]4(C)[C@H]3CC[C@]12C", "note": "[Progesterone] (63.5987 µM)", "fraction of cells in G1 phase": 0.693},
      {"compound": "O=c1[nH]c2ccccc2n1CCCN1CCN(C(c2ccccc2)c2ccccc2)CC1", "note": "[Oxatomide] (46.886 µM)", "fraction of cells in G1 phase": 0.791}
    ]},
    {"test_system": "Saccharomyces cerevisiae", "test": "fraction of cells in G1 phase (DNA content, flow cytometry); higher = more cells with unreplicated DNA (G1 delay)", "settings": "temperature: 30 C; YPD; JTY2953 pdr5 snq2 (sensitized); drug added to: cultures diluted from stationary phase; 6-7 h", "method": "as §1", "values": [
      {"compound": "CC(N)C12CC3CC(CC(C3)C1)C2", "note": "(stereo not given) [Rimantadine HCl] (111.54 µM)", "fraction of cells in G1 phase": 0.484},
      {"compound": "CN(Cc1ccc(C(C)(C)C)cc1)Cc1cccc2ccccc12", "note": "[Butenafine] (62.9964 µM)", "fraction of cells in G1 phase": 0.405},
      {"compound": "COc1ccc(/C=C/C(=O)Nc2ccccc2C(=O)O)cc1OC", "note": "[Tranilast] (61.0986 µM)", "fraction of cells in G1 phase": 0.546},
      {"compound": "CC[N+](CC)(CC)CCOc1cccc(OCC[N+](CC)(CC)CC)c1OCC[N+](CC)(CC)CC", "note": "[Gallamine triethiodide] (39.1519 µM)", "fraction of cells in G1 phase": 0.516},
      {"compound": "Cc1cccc(Nc2ccccc2C(=O)O)c1C", "note": "[Mefenamic acid] (82.887 µM)", "fraction of cells in G1 phase": 0.464},
      {"compound": "CO[C@H]1C[C@H](O[C@H]2[C@H](C)[C@@H](O[C@@H]3O[C@H](C)C[C@H](N(C)C)[C@H]3OC(C)=O)[C@@H](C)C[C@@]3(CO3)C(=O)[C@H](C)[C@@H](OC(C)=O)[C@@H](C)[C@@H](C)OC(=O)[C@@H]2C)O[C@@H](C)[C@@H]1OC(C)=O", "note": "[Troleandomycin] (24.5704 µM)", "fraction of cells in G1 phase": 0.489},
      {"compound": "Nc1ccn([C@@H]2O[C@H](CO)[C@@H](O)C2(F)F)c(=O)n1", "note": "[Gemcitabine HCl] (75.9871 µM)", "fraction of cells in G1 phase": 0.49},
      {"compound": "CN(C(=O)CCCOc1ccc2[nH]c(=O)ccc2c1)C1CCCCC1", "note": "[Cilostamide] (58.4041 µM)", "fraction of cells in G1 phase": 0.499},
      {"compound": "O=C(C1CCCCC1)N1CC(=O)N2CCc3ccccc3C2C1", "note": "(stereo not given) [Praziquantel] (64.0173 µM)", "fraction of cells in G1 phase": 0.441},
      {"compound": "N/C(=N\\C(=O)c1nc(Cl)c(N)nc1N)NCc1ccccc1", "note": "[Benzamil HCl] (56.1482 µM)", "fraction of cells in G1 phase": 0.493},
      {"compound": "COc1ccc(CCN(C)CCCC(C#N)(c2ccc(OC)c(OC)c2)C(C)C)cc1OC", "note": "(stereo not given) [Verapamil] (40.7249 µM)", "fraction of cells in G1 phase": 0.507},
      {"compound": "Nc1ccc(S(=O)(=O)Nc2ncccn2)cc1", "note": "[Sulfadiazine] (79.9102 µM)", "fraction of cells in G1 phase": 0.521},
      {"compound": "COCc1c(C(C)C)nc(C(C)C)c(/C=C/[C@@H](O)C[C@@H](O)CC(=O)O)c1-c1ccc(F)cc1", "note": "[Cerivastatin] (43.5196 µM)", "fraction of cells in G1 phase": 0.448},
      {"compound": "O=C1NCN(c2ccccc2)C12CCN(CCCC(c1ccc(F)cc1)c1ccc(F)cc1)CC2", "note": "[Fluspirilene] (42.0533 µM)", "fraction of cells in G1 phase": 0.865},
      {"compound": "CCc1nn(CCCN2CCN(c3cccc(Cl)c3)CC2)c(=O)n1CCOc1ccccc1", "note": "[Nefazodone] (42.5515 µM)", "fraction of cells in G1 phase": 0.721},
      {"compound": "COc1ccc(C[C@H](N)C(=O)N[C@H]2[C@@H](O)[C@H](n3cnc4c(N(C)C)ncnc43)O[C@@H]2CO)cc1", "note": "[Puromycin 2HCl] (36.7377 µM)", "fraction of cells in G1 phase": 0.5},
      {"compound": "CC(C)Cn1cnc2c(N)nc3ccccc3c21", "note": "[Imiquimod] (83.2257 µM)", "fraction of cells in G1 phase": 0.484},
      {"compound": "CC(C)(C)C(=O)C(Oc1ccc(Cl)cc1)n1ccnc1", "note": "(stereo not given) [Climbazole] (68.3135 µM)", "fraction of cells in G1 phase": 0.719},
      {"compound": "Cc1cnc(NC(=O)C2=C(O)c3ccccc3S(=O)(=O)N2C)s1", "note": "[Meloxicam] (56.9143 µM)", "fraction of cells in G1 phase": 0.501},
      {"compound": "COc1cccc2c1C(=O)c1c(O)c3c(c(O)c1C2=O)C[C@@](O)(C(=O)CO)C[C@@H]3O[C@H]1C[C@H](N)[C@H](O)[C@H](C)O1", "note": "[Doxorubicin HCl] (34.4828 µM)", "fraction of cells in G1 phase": 0.64},
      {"compound": "Cn1nnc2c(C(N)=O)ncn2c1=O", "note": "[Temozolomide] (103.011 µM)", "fraction of cells in G1 phase": 0.48},
      {"compound": "COc1c(N2CCNC(C)C2)c(F)cc2c(=O)c(C(=O)O)cn(C3CC3)c12", "note": "(stereo not given) [Gatifloxacin] (53.276 µM)", "fraction of cells in G1 phase": 0.335},
      {"compound": "N=C(N)N/N=C/c1c(Cl)cccc1Cl", "note": "[Guanabenz acetate] (86.548 µM)", "fraction of cells in G1 phase": 0.488},
      {"compound": "CC[C@H]1OC(=O)[C@H](C)[C@@H](O[C@H]2C[C@@](C)(OC)[C@@H](O)[C@H](C)O2)[C@H](C)[C@@H](O[C@@H]2O[C@H](C)C[C@H](N(C)C)[C@H]2O)[C@](C)(O)C[C@@H](C)CN(C)[C@H](C)[C@@H](O)[C@]1(C)O", "note": "[Azithromycin] (26.7021 µM)", "fraction of cells in G1 phase": 0.471},
      {"compound": "CC[C@]1(O)C[C@H]2CN(CCc3c([nH]c4ccccc34)[C@@](C(=O)OC)(c3cc4c(cc3OC)N(C=O)[C@H]3[C@@](O)(C(=O)OC)[C@H](OC(C)=O)[C@]5(CC)C=CCN6CC[C@]43[C@@H]65)C2)C1", "note": "[Vincristine sulfate] (24.243 µM)", "fraction of cells in G1 phase": 0.481},
      {"compound": "O=C(c1ccc(F)cc1)C1CCN(CCn2c(=O)[nH]c3ccccc3c2=O)CC1", "note": "[Ketanserin tartrate] (50.5769 µM)", "fraction of cells in G1 phase": 0.475},
      {"compound": "CC(=O)[C@H]1CC[C@H]2[C@@H]3CCC4=CC(=O)CC[C@]4(C)[C@H]3CC[C@]12C", "note": "[Progesterone] (63.5987 µM)", "fraction of cells in G1 phase": 0.607},
      {"compound": "COc1ccc2[nH]cc(CCNC(C)=O)c2c1", "note": "[Melatonin] (86.1012 µM)", "fraction of cells in G1 phase": 0.529},
      {"compound": "O=c1[nH]c2ccccc2n1CCCN1CCN(C(c2ccccc2)c2ccccc2)CC1", "note": "[Oxatomide] (46.886 µM)", "fraction of cells in G1 phase": 0.836}
    ]}
  ]
}
